Measured values as given in PubChem BioAssay (Tox21).
Several values for one entry are separate records, joined by “and”; a condition that tells them apart may be missing. Equal entries are not always repeated. Records with an inconclusive call do not appear. Activity calls are given as the source filed them. Unless noted, calls come from the whole dose curve; as a rule, active = well fitted curve in the direction sought with a large enough effect in the repeat runs; inconclusive = weak or mixed curves; inactive = no such curve, though single readings can be large; an effect the other way counts as inactive or inconclusive.

Experiments:
[1] = qHTS assay for small molecule agonists of the p53 signaling pathway - cell viability (AID 651633; calls by dose curve; note: nearly all actives have a fitted effect of over 30% in size; note: potency is the fitted concentration of half-maximal effect); conditions: p53RE-bla HCT-116 viability, ATP luminescence, 16 h; series mostly up to 83.3 µM
Procedure, shortened: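 Viability counter-read: CellTiter-Glo luminescence (30 min, room temperature) in the same p53RE-bla plates. These plates had been exposed to compounds for 16 h at 37 C.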

[2] = qHTS assay for small molecules that induce genotoxicity in human embryonic kidney cells expressing luciferase-tagged ATAD5 - cell viability (AID 651634; calls by dose curve; note: nearly all actives have a fitted effect of over 25% in size; note: potency is the fitted concentration of half-maximal effect); conditions: HEK293T ATAD5-luc cells viability, CellTiter-Fluor, 15.5 h; series mostly up to 83.3 µM
Procedure, shortened: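 Here HEK293T cells with the ATAD5 luciferase reporter are incubated with test compounds for 15.5 hr, and cytotoxicity is then gauged by measuring protease activity in live cells using fluorescence.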

[3] = qHTS assay for small molecule disruptors of the mitochondrial membrane potential - cell viability (AID 720634; calls by dose curve;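 note: human HepG2 liver cancer cells; nearly all actives have a fitted effect of over 20% in size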); conditions: HepG2 viability, ATP luminescence (CellTiter-Glo), 1 h; series mostly up to 83.2 µM
Procedure, shortened: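 Viability of HepG2 cells is scored from ATP content by luminescence; cells are exposed to compound for 1 hr at 37 C and 5% CO2, then dosed with m-MPI dye before the CellTiter-Glo reagent.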

[4] = qHTS assay for small molecule disruptors of the mitochondrial membrane potential (AID 720635); conditions: HepG2 mitochondrial membrane potential, Mito-MPS dye ratio; series mostly up to 83.2 µM; note: potency is the fitted concentration of half-maximal effect
Procedure, shortened: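 Mitochondrial membrane potential tracked with Mito-MPS dye, red aggregates (ex 540/em 590 nm) against green monomers (ex 490/em 535 nm). Compound treatment 1 hr at 37C, dye 30 min in HepG2.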

[5] = qHTS assay to test for compound auto fluorescence at 590 nm (red) in HepG2 cells (AID 720674); conditions: HepG2 autofluorescence, red 540/590 nm, 1 h; series mostly up to 91.3 µM
Procedure, shortened: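 1 hr compound incubation on HepG2 cells, 37 C, 5% CO2; plate read ex 540 nm / em 590 nm; intensities reported as Rose Bengal sodium equivalents.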

[6] = qHTS assay to test for compound auto fluorescence at 535 nm (green) in HepG2 cells (AID 720675); conditions: green autofluorescence 485/535 nm, 1 h; series mostly up to 91.3 µM
[7] = qHTS assay to test for compound auto fluorescence at 460 nm (blue) in HEK293 cells (AID 720678); conditions: blue autofluorescence 405/460 nm; series mostly up to 91.3 µM
Procedure, shortened: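 Auto fluorescence in the blue band was quantified as triamterene equivalency. HEK293 cells were seeded at 2,000/well, dosed after a 4-5 hr attachment, and kept overnight at 37C before the 405/460 nm reading.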

[8] = qHTS assay to test for compound auto fluorescence at 590 nm (red) in HEK293 cells (AID 720679); conditions: red autofluorescence 540/590 nm; series mostly up to 91.3 µM
Procedure, shortened: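 Autofluorescence equivalency to Rose Bengal sodium, 540/590nm, in HEK293 cells exposed overnight to 23 nL compound per well.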

[9] = qHTS assay for small molecules that induce genotoxicity in human embryonic kidney cells expressing luciferase-tagged ATAD5 (AID 651632); conditions: HEK293T ATAD5-luciferase induction, 16 h; series mostly up to 83.3 µM; note: nearly all actives have a fitted effect of over 15% in size
Procedure, shortened: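 DMSO vehicle served as the control. HEK293T reporter cells, 16 hr at 37C, then 30 min Amplite at room temperature; ATAD5 induction is measured as luciferase activity.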

[10] = qHTS assay for small molecule agonists of the p53 signaling pathway (AID 651631; calls by dose curve; note: nearly all actives have a fitted effect of over 15% in size); conditions: HCT-116 p53RE-bla reporter, beta-lactamase FRET ratio, 16 h; series mostly up to 73.3 µM
Procedure, shortened: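 Quantitative high-throughput format: 4,000 p53RE-bla HCT-116 cells/well, 5 h pre-incubation, 16 h compound exposure at 37 °C, 2 h room-temperature substrate step, fluorescence intensity measured.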

Measured: Potency

O=C1N=C(O)CN1/N=C/c1ccc(-c2ccc([N+](=O)[O-])cc2)o1
inactive: [1] | [2] | [3] | [5] | [6] | [7] | [8]
active: [4] 3.35 µM and 2.43 µM

O=C1CCCCC1
inactive: [9] | [1] | [2] | [3] | [4] | [5] | [6] | [7] | [8]

O=S(=O)(Oc1ccc(Cl)cc1Cl)c1ccccc1
inactive: [9] | [2] | [5] | [6] | [7] | [8]
active: [4] 27.8 µM and 61.1 µM

CCOC(=O)C1OC1c1ccccc1 (stereo not drawn)
inactive: [1] | [2] | [3] | [4] | [5] | [6] | [7] | [8]

Cc1cc(O)cc(C)c1Cl
active: [4] 21.1 µM and 21.7 µM
inactive: [9] | [1] | [2] | [3] | [5] | [6] | [7] | [8]

CC1=C(/C=C/C(C)=C/C=C/C(C)=C/CO)C(C)(C)CCC1
inactive: [9] | [1] | [2] | [3] | [5] | [6] | [7] | [8]

Nc1c(S(=O)(=O)O)cc(Br)c2c1C(=O)c1ccccc1C2=O
inactive: [9] | [1] | [3] | [5] | [6] | [7] | [8]
active: [2] 30.6 µM

CCCCOCCOCCOC(=O)CCCCC(=O)OCCOCCOCCCC
inactive: [9] | [1] | [2] | [3] | [4] | [5] | [6] | [7] | [8]

NCCNCCNCCNCCN
inactive: [9] | [1] | [2] | [3] | [4] | [5] | [6] | [7] | [8]

NC(=O)NNc1ccccc1
inactive: [10] | [1] | [2] | [3] | [4] | [5] | [6] | [7] | [8]

ClC1=C(Cl)C(Cl)(Cl)C(Cl)=C1Cl
active: [1] 13.8 µM | [2] 6.9 µM and 15.4 µM | [4] 61.1 µM
inactive: [9] | [3] | [5] | [6] | [7] | [8]

Oc1ccc2ccccc2c1
inactive: [10] | [1] | [2] | [3] | [5] | [6] | [7] | [8]
active: [4] 49.7 µM and 30.6 µM

CN(CCOc1ccc(CC2SC(=O)NC2=O)cc1)c1ccccn1 (stereo not drawn)
inactive: [9] | [1] | [2] | [3] | [5] | [6] | [7] | [8]
active: [4] 48.3 µM

CC(C)NCC(O)COc1cccc2ccccc12 (stereo not drawn)
inactive: [10] | [1] | [2] | [3] | [5] | [6] | [7] | [8]

OCC#CCO
inactive: [10] | [1] | [2] | [3] | [4] | [5] | [6] | [7] | [8]

CCCCC(CC)COC(C)=O (stereo not drawn)
inactive: [9] | [2] | [3] | [4] | [5] | [6] | [7] | [8]

Cc1ccc(C(=O)O)o1
inactive: [9] | [1] | [2] | [3] | [4] | [5] | [6] | [7] | [8]

O=C(O)c1ccc([N+](=O)[O-])cc1
inactive: [10] | [1] | [2] | [3] | [4] | [5] | [6] | [7] | [8]

CCc1ccccc1O
inactive: [9] | [1] | [2] | [3] | [4] | [5] | [6] | [7] | [8]
